In PubChem BioAssay (Tox21):
Records with an inconclusive call do not appear. A call without a number means that no potency is given here. Calls of active or inactive are those of the source. Unless noted, calls follow the shape of the dose curve; as a rule, active = well fitted curve in the direction sought with a large enough effect in the repeat runs; inconclusive = weak or mixed curves; inactive = no such curve, though single readings can be large; an effect the other way counts as inactive or inconclusive.

Key:
[1] = qHTS assay to identify small molecule antagonists of the peroxisome proliferator-activated receptor gamma (PPARg) signaling pathway - cell viability counter screen (AID 743194); also: nearly all actives have a fitted effect of over 55% in size; also: potency is read from the fitted curve at half-maximal effect
In short: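 PPARg-UAS-bla HEK293H cells were plated, rested 5 h at 37 C, then treated with compounds plus rosiglitazone (50 nM final) for 17 h at 37 C; viability was then read by CellTiter-Glo luminescence after 30 min at room temperature.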

[2] = qHTS assay for small molecule agonists of the antioxidant response element (ARE) signaling pathway (AID 743202; active = well fitted activation curve with a large enough effect in the signal ratio in the repeat runs, not every such curve was filed as active; the % refers to the signal ratio; also: potency is read from the fitted curve at half-maximal effect)
In short: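 Steps: seed ARE-bla HepG2 cells (2,000/well); incubate 5 h at 37 C; add compounds by pin tool; incubate 16 h at 37 C; add FRET substrate; read fluorescence after 2 h at RT.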

[3] = qHTS assay for small molecule agonists of the antioxidant response element (ARE) signaling pathway - cell viability counter screen (AID 743203; calls by dose curve; also: nearly all actives have a fitted effect of over 55% in size; also: potency is read from the fitted curve at half-maximal effect)
In short: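 ATP content via CellTiter-Glo luminescence served as the viability measure. Cells: ARE-bla HepG2, 2,000 per well. Exposure: 16 hrs, 37C/5% CO2.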

[4] = qHTS assay for small molecule activators of the heat shock response signaling pathway - cell viability counter screen (AID 743209); also: nearly all actives have a fitted effect of over 50% in size
In short: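 Compounds dissolved in DMSO were added to overnight-plated HSE-bla HeLa cells and left 5 h at 37 C. Cell viability was quantified by luminescence using CellTiter-Glo.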

[5] = qHTS assay for small molecule activators of the heat shock response signaling pathway (AID 743210; active = well fitted activation curve with a large enough effect in the signal ratio in the repeat runs, with a control signal flat, not every such curve was filed as active; the % refers to the signal ratio; also: potency is read from the fitted curve at half-maximal effect;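 as to activation: HeLa cells with beta-lactamase reporter driven by heat shock elements; series mostly up to about 63 µM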)
In short: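 Activation of heat shock element-controlled beta-lactamase expression is measured in HeLa cells by LiveBLAzer FRET fluorescence, with compound exposure lasting 5 h at 37 C and substrate loading 2.5 h at room temperature.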

[6] = target: Aryl hydrocarbon receptor (Homo sapiens) (UniProt P35869); experiment: qHTS assay to identify small molecule that activate the aryl hydrocarbon receptor (AhR) signaling pathway (AID 743085); also: nearly all actives have a fitted effect of over 15% in size; also: potency is read from the fitted curve at half-maximal effect;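 as to activation: HG2L7.5c1 human HepG2 liver cells with stably integrated DRE-driven firefly reporter; series mostly up to about 70 µM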
In short: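 Reporter assay in engineered HepG2 line HG2L7.5c1, whose plasmid carries twenty dioxin responsive elements upstream of firefly luciferase. Treatment lasted 24 h at 37C; ONE-Glo luminescence gauged induction.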

[7] = target: Peroxisome proliferator-activated receptor gamma (Homo sapiens) (UniProt P37231); experiment: qHTS assay to identify small molecule agonists of the peroxisome proliferator-activated receptor gamma (PPARg) signaling pathway (AID 743094; active = well fitted activation curve with a large enough effect in the signal ratio in the repeat runs, not every such curve was filed as active; the % refers to the signal ratio)
In short: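 Agonism was assessed in a beta-lactamase reporter system, HEK293H cells with a stably integrated UAS-bla construct under PPARg control; the 17 h treatment at 37C preceded a 1 h room-temperature FRET substrate read.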

[8] = target: Peroxisome proliferator-activated receptor gamma (Homo sapiens) (UniProt P37231); experiment: qHTS assay to identify small molecule antagonists of the peroxisome proliferator-activated receptor gamma (PPARg) signaling pathway (AID 743191; calls by dose curve; also: series mostly up to about 63 µM; nearly all actives have a fitted effect of over 30% in size)
In short: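 GeneBLAzer PPARg UAS-bla HEK293H cells carrying a UAS-driven beta-lactamase reporter were plated at 3000 cells/well, preincubated 5 h at 37C, then given compound for 17 h at 37C; LiveBLAzer B/G FRET substrate was read after 1 h at room temperature.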

[9] = qHTS assay to identify small molecule that activate the aryl hydrocarbon receptor (AhR) signaling pathway - cell viability counter screen (AID 743086); also: nearly all actives have a fitted effect of over 45% in size; also: potency is read from the fitted curve at half-maximal effect
In short: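 HepG2-AhR-luc (HG2L7.5c1) cells, 4000/well, were preincubated 5 h at 37C, exposed to compound in qHTS format for 24 hr at 37C, then given CellTiter-Fluor for 30 min; viability was read as fluorescence in the reporter wells.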

Sequence of Aryl hydrocarbon receptor (Homo sapiens) (P35869 whole entry, looked up): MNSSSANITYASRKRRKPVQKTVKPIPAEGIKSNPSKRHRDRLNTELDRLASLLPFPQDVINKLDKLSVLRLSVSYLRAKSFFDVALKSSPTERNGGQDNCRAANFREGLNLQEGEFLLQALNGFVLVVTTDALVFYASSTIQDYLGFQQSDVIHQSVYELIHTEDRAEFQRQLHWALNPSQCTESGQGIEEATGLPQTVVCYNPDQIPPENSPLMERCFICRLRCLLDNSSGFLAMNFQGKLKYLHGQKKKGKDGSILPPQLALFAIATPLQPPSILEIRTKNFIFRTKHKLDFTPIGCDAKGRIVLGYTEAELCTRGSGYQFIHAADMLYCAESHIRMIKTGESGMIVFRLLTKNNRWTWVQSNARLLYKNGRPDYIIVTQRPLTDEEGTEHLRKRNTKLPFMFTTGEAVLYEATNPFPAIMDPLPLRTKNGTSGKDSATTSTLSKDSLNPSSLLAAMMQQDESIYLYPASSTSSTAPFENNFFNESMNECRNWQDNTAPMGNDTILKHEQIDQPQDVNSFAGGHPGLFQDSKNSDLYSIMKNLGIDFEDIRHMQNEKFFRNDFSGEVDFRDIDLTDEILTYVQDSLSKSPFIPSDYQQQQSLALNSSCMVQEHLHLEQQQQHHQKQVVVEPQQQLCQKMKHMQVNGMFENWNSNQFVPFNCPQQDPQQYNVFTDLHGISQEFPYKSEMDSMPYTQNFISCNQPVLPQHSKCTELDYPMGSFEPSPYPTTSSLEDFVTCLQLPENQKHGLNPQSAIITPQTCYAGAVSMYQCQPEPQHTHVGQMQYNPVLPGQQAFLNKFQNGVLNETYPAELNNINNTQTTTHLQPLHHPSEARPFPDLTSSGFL
Sequence of Peroxisome proliferator-activated receptor gamma (Homo sapiens) (P37231 whole entry, looked up): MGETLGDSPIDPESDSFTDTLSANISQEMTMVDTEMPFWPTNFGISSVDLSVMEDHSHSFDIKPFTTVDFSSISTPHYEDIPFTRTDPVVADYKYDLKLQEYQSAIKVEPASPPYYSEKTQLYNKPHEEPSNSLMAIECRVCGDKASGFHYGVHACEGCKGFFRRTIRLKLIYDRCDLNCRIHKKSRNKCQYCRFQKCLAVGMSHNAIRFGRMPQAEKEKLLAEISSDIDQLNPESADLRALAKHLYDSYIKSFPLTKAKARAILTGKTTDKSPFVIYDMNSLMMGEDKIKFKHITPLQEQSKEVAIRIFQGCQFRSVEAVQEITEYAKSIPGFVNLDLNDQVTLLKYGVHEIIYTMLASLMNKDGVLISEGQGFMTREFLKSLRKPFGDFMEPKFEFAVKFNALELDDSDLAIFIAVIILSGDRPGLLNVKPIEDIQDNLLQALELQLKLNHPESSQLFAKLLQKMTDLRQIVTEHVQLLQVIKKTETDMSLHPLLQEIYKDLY

Structure (SMILES): C[C@H]1C[C@H](O)c2ccsc2S1(=O)=O
- Potency [1]: inactive
- Potency [2]: inactive
- Potency [3]: inactive
- Potency [4]: inactive
- Potency [5]: inactive

Structure (SMILES): COc1ccccc1NC(=O)c1cc2ccccc2cc1O
- Potency [6]: 3.06 µM (active)
- Potency [7]: inactive
- Potency [1]: 17.4 µM (active)
- Potency [5]: 50.9 µM (active)

Structure (SMILES): OC1(c2ccccc2)CCNCC1
- Potency [8]: inactive
- Potency [1]: inactive
- Potency [2]: inactive
- Potency [3]: inactive
- Potency [4]: inactive
- Potency [5]: inactive

Structure (SMILES): C/C=C\C/C=C/CCCCCCCCOC(C)=O
- Potency [6]: inactive
- Potency [9]: inactive
- Potency [1]: inactive
- Potency [4]: inactive

Structure (SMILES): OCCN1CCN(CCCN2c3ccccc3Sc3ccc(Cl)cc32)CC1
- Potency [7]: inactive
- Potency [3]: 29.8 µM (active)
- Potency [4]: inactive
- Potency [5]: inactive

Structure (SMILES): O=[N+]([O-])c1ccc(Nc2ccc(Nc3ccccc3)c(S(=O)(=O)O)c2)c([N+](=O)[O-])c1
- Potency [6]: inactive
- Potency [7]: inactive
- Potency [8]: inactive
- Potency [1]: inactive
- Potency [3]: inactive
- Potency [4]: inactive
- Potency [5]: inactive

Structure (SMILES): C[C@@]12CCC[C@H]1[C@@H]1CC[C@H]3C[C@@H](O)CC[C@]3(C)[C@H]1CC2
- Potency [1]: inactive
- Potency [2]: inactive
- Potency [3]: inactive
- Potency [4]: inactive

Structure (SMILES): CS(=O)(=O)c1ccc(-c2cn3ccccc3n2)cc1
- Potency [2]: inactive

Structure (SMILES): O=C1Cc2cc(Cl)ccc2N1
- Potency [8]: inactive
- Potency [2]: 21.1 µM (active)
- Potency [3]: inactive
- Potency [4]: inactive
- Potency [5]: inactive

Structure (SMILES): NNC(=O)CP(=O)(c1ccccc1)c1ccccc1
- Potency [9]: inactive
- Potency [2]: inactive
- Potency [3]: inactive
- Potency [4]: inactive
- Potency [5]: inactive

Structure (SMILES): CC(C)=CCC/C(C)=C/CC/C(C)=C/C(=O)OCC(=O)[C@@]1(O)CC[C@H]2[C@@H]3CCC4=CC(=O)C=C[C@]4(C)[C@H]3[C@@H](O)C[C@@]21C
- Potency [4]: inactive

Structure (SMILES): CCCC(C(=O)OCCN(CC)CC)(c1ccccc1)c1ccccc1
- Potency [6]: inactive
- Potency [7]: inactive
- Potency [1]: inactive
- Potency [4]: inactive

Structure (SMILES): CC(C)C[C@H](NC(=O)[C@H](CCc1ccccc1)NC(=O)CN1CCOCC1)C(=O)N[C@@H](Cc1ccccc1)C(=O)N[C@@H](CC(C)C)C(=O)[C@@]1(C)CO1
- Potency [6]: inactive
- Potency [9]: 0.0473 µM (active)
- Potency [2]: 0.0668 µM (active)
- Potency [3]: 3.76 µM (active)
- Potency [4]: inactive

Structure (SMILES): c1ccc2c(c1)CCc1ccccc1N2
- Potency [9]: inactive
- Potency [7]: inactive
- Potency [8]: inactive
- Potency [2]: inactive
- Potency [3]: inactive
- Potency [4]: inactive
- Potency [5]: inactive

Structure (SMILES): CC(CC1c2ccccc2CCc2ccccc21)CN(C)C (centres undefined)
- Potency [3]: inactive
- Potency [4]: inactive

Structure (SMILES): O=c1cc(-c2ccccc2)oc2cc(O)cc(O)c12
- Potency [6]: 12.2 µM (active)
- Potency [1]: inactive

Structure (SMILES): CN(C(=O)CN(CCO)CC(=O)N(C)C(C)(C)Cc1ccccc1)C(C)(C)Cc1ccccc1
- Potency [9]: inactive
- Potency [1]: inactive
- Potency [2]: inactive
- Potency [3]: inactive
- Potency [4]: inactive

Structure (SMILES): Nc1nc2ccc([N+](=O)[O-])cc2s1
- Potency [6]: 32.5 µM (active)
- Potency [7]: inactive
- Potency [2]: 9.69 µM (active)
- Potency [3]: inactive

Structure (SMILES): CC(=O)c1cc2ccccc2s1
- Potency [2]: inactive
- Potency [3]: inactive
- Potency [4]: inactive
- Potency [5]: inactive

Structure (SMILES): COc1cc(Nc2c(C#N)cnc3cc(OCCCN4CCN(C)CC4)c(OC)cc23)c(Cl)cc1Cl
- Potency [6]: inactive
- Potency [9]: 13.3 µM (active)
- Potency [1]: 21.1 µM (active)
- Potency [3]: 18.8 µM (active)
- Potency [4]: inactive
